This is part of a sample that, as a whole, favours compounds with a hit. Of some 83,000 tested, about 20% had one in any assay.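 Values shown are percent growth following 48 h exposure of cells in 96-well plates to a single concentration of compound; below 10 was considered active.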 Values without a mark were called inactive. Activity calls are given as the source filed them.
System: LOX IMVI melanoma
Test: NCI-60 one-dose screen, 48 h (100 = growth as untreated, 0 = no growth, -100 = all killed)
Conditions: 10 µM unless noted
Method: Growth inhibition of the LOX IMVI human tumor cell line is measured as a screen for anti-cancer activity. Cells are grown in 96 well plates and exposed to the test compound for 48 hours. Compounds are tested at a single concentration, which is 10^-5 M for most compounds. The reported endpoint is percent growth (GI% or GIPRCNT), where numbers from 0 - 100% represent growth inhibition, and numbers from -100% - 0 represent cell death. For example, a value of 40 represents 60% growth inhibition. A value of 0 means no net growth occurred over the course of the experiment. A value of -40 indicates 40% of cells at the beginning of the experiment died by the end of the experiment. A value of -100 means all cells are dead at the end of the experiment.
NCI-60 Human Tumor Cell Lines Screen was performed using the standard one-dose NCI protocol, which is described in more detail at https://dtp.cancer.gov/discovery_development/nci-60/default.htm.
Compounds with GIPRCNT values below 10 were considered active. Activity score was based on GIPRCNT using the following formula: […]
Score is 0 for GIPRCNT values of 100 or above, 50 for GIPRCNT values of 0, and 100 for GIPRCNT values of -100.

Question: How did the growth turn out when `CCCCNC(=O)c1cc(NCc2cc(O)ccc2O)ccc1O` was run?
Answer: Its growth is 91.3%.

Question: With `CN1CCC(=C2c3ccccc3C=Cc3ccccc32)CC1` as the compound, how does the growth read?
Answer: The growth was 72.1%.

Question: How did the growth turn out when `CCCCNCC(=O)Nc1ccc(C(=O)OCC)cc1` was run?
Answer: Its growth is 103%.

Question: How did the growth turn out when `CCn1c(Sc2nnc(Nc3ccccc3)s2)nc2c1c(=O)n(C)c(=O)n2C` was run?
Answer: Its growth is 95.9%.

Question: How did the growth turn out when `CCN1CCN(c2ccc(Nc3cc(-c4cccnc4Nc4c(Cl)c(OC)cc(OC)c4Cl)ncn3)cc2)CC1` was run?
Answer: Its growth is 44.7%.

Question: `CCc1nc2ccccc2[nH]1` was tested. Which growth did it give?
Answer: The growth was 107%.

Question: How did the growth turn out when `CO/C(=C1/NC(=O)C(Cc2ccc(O)c(Br)c2)N(C)C(=O)C(C)NC(=O)CCC/C=C(\C)CCC(C)OC1=O)c1ccccc1` (stereo not given) was run?
Answer: The growth was -34.2% (active).

Question: With `NC(=Nc1ccc(N)cc1)C(N)=Nc1ccc(N)cc1` as the compound, how does the growth read?
Answer: The growth was 97.2%.

Question: For `CS(=O)(=O)c1ccc(-c2[nH]c3ccc(F)cc3c2/C=N/NC(N)=S)cc1`, which growth is on record?
Answer: The growth was 30.1%.

Question: `O=C(Oc1ccc([N+](=O)[O-])cc1)c1ccc(CBr)cc1` was tested. Which growth did it give?
Answer: Its growth is 67.2%.

Question: With `N=c1ccn2c(n1)OC1C(O)C(CO)OC12` (stereo not given) as the compound, how does the growth read?
Answer: Its growth is 10.3%.

Question: With `COc1ccc(C2CC(c3ccccc3)=NN2c2nc(C)c(C(C)=O)s2)cc1` (stereo not given) as the compound, how does the growth read?
Answer: Its growth is 94.6%.

Question: `CC(=O)c1cc2c(o1)C(=O)c1ccccc1C2=O` was tested. Which growth did it give?
Answer: The growth was -59.3% (active).

Question: With `CC12CC(C#N)CCC1O2` (stereo not given) as the compound, how does the growth read?
Answer: Its growth is 108%.

Question: With `CN(C)CCOC(=O)Nc1ccc(Cl)cc1` as the compound, how does the growth read?
Answer: The growth was 101%.

Question: For `CC1(C)CC(=O)c2c(ccc(C(=O)C[C@H](N)CO)c2N)O1`, which growth is on record?
Answer: The growth was -61.7% (active).

Question: Which growth does the source give for `NC(=S)N/N=C/C(=O)O` here?
Answer: Its growth is 93.3%.

Question: Which growth does the source give for `C#C[C@]1(O)CC[C@H]2[C@@H]3CC=C4c5sc(N=C(N)N)nc5CC[C@]4(C)[C@H]3CC[C@@]21C` here?
Answer: The growth was -64.4% (active).

Question: With `CNC(=O)c1cc(Oc2ccc3nc(NC(=O)Nc4cc(C(F)(F)F)cc(C(F)(F)F)c4)sc3c2)ccn1` as the compound, how does the growth read?
Answer: Its growth is -87.5% (active).

Question: How did the growth turn out when `N#Cc1c(NC(=O)c2ccc(Br)cc2)sc2c1CCCC2` was run?
Answer: The growth was 38.7%.

Question: With `CC(=O)C(C(C)=O)c1nc2sc3cc(Cl)ccc3n2c(=N)c1C#N` as the compound, how does the growth read?
Answer: The growth was 79.7%.

Question: With `O=C1Nc2ccccc2/C1=N/N=C/c1c[nH]c2ccccc12` as the compound, how does the growth read?
Answer: The growth was 68.4%.

Question: `CCn1c(Sc2nnc(NC(C)=O)s2)nc2c1c(=O)n(C)c(=O)n2C` was tested. Which growth did it give?
Answer: The growth was 90%.

Question: How did the growth turn out when `Cn1ccc(Cc2cnc(N)s2)n1` was run?
Answer: Its growth is 103%.

Question: For `NC(N)=N/N=C(/c1ccccc1)c1ccc(N)cc1`, which growth is on record?
Answer: The growth was 95%.

Question: For `CCCCCCCCc1cc[n+](CC(=O)c2ccc(Br)cc2)cc1`, which growth is on record?
Answer: Its growth is -84.8% (active).

Question: `CCc1c(C(=O)N[C@@H]2c3cc(Cl)ccc3CC[C@@H]2O)[nH]c(C)c1C(C)=O` was tested. Which growth did it give?
Answer: Its growth is 50.9%.

Question: For `COc1ccccc1NC(=O)Nc1ccc(-c2nc3ccccc3o2)cc1`, which growth is on record?
Answer: Its growth is 97.9%.

Question: Which growth does the source give for `Nc1c(C(=O)c2ccccc2)nnc2ncnn12` here?
Answer: Its growth is 101%.

Question: With `O=C(NCc1cn(Cc2cccc(Oc3ccccc3)c2)nn1)c1cccnc1NCc1ccc(Cl)cc1` as the compound, how does the growth read?
Answer: Its growth is 39.4%.

Question: With `CCN(CC)CCOC(=O)Nc1ccccc1Cl` as the compound, how does the growth read?
Answer: The growth was 101%.

Question: With `CCn1nc(C#Cc2c(C)ccc3c(Nc4ccc(Cl)cc4)nccc23)c2c(N)ncnc21` as the compound, how does the growth read?
Answer: The growth was 11.3%.

Question: How did the growth turn out when `CNC(=O)NCC1OC(n2cnc3c(NC(=O)Nc4ccccc4)ncnc32)C2OC(C)(C)OC12` (stereo not given) was run?
Answer: The growth was 100%.

Question: Which growth does the source give for `CN(C)CCCCNc1ccc(NCCCCN(C)C)c2c1C(=O)c1c(O)ccc(O)c1C2=O` here?
Answer: The growth was -79% (active).

Question: Which growth does the source give for `O=C1CSC(c2ccccc2)N1c1ccccc1` (stereo not given) here?
Answer: The growth was 97.7%.

Question: How did the growth turn out when `Nc1nc(N)c(-c2ccc(Cl)cc2)c(/C=C/c2ccc([N+](=O)[O-])cc2)n1` was run?
Answer: The growth was 60.6%.

Question: How did the growth turn out when `COc1cc2c(cc1OC)-c1ccc3cc4c(cc3c1N(CCCN1CCCCC1)C2)OCO4` was run?
Answer: The growth was 32.5%.

Question: How did the growth turn out when `Clc1ccc(-c2cn(-c3ccccc3)c(-c3ccccc3)n2)cc1` was run?
Answer: The growth was 95.8%.

Question: How did the growth turn out when `Cc1cc(-c2noc(C(F)(F)F)n2)ccc1N1CCN(c2cc(C(=O)N(C)C)no2)CC1` was run?
Answer: Its growth is 62.4%.

Question: How did the growth turn out when `COc1cc2oc(-c3cccc(C(=O)Nc4ccc(C)cc4)c3)cc(=O)c2c(OC)c1OC` was run?
Answer: Its growth is -7.81% (active).

Source: PubChem BioAssay (NCI)
